Most compounds without a hit are left out; they make up all but 7.8% or so of the library.
HCV_inhibitor: qHTS Assay for Inhibitors of Hepatitis C Virus (HCV); Huh7.5.1 HCVcc-Cre infection, luciferase reporter, 44 h; Potency, µM (highest dose often 41.8 µM), for inactives: at the top dose activity change, negative = inhibition, most hits filed as inhibitors; hit rate 3.4% among 340,000; AID 651820, 2012; active = well fitted inhibition curve with a large enough effect; inconclusive = small, poorly fitted or top-dose-only effect, or another doubt; inactive = no such curve, though single readings can be large or run the other way; also: potency is read from the fitted curve at half-maximal effect
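After 44 h co-culture of compound, cells and HCVcc-Cre (~0.5 moi), substrate is added for 15 min at room temperature and luciferase measured over 15 sec. Cells were seeded at 1,000/well and pre-cultured 4 h.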
HCMV_inh: qHTS Assay for inhibitors of the human cytomegalovirus (HCMV). HFF cells, HCMV-luciferase reporter, 72 h; hits give low values. activity change, negative = inhibition, % at 57.5 µM. hit rate 4.5% among 410,000. AID 1259415, 2018; in the data active = activity change below about -60%; inconclusive = no clear call, values can overlap the other calls; inactive = above about -39%
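Screen run at 2 compound doses on HFFs infected with reporter HCMV, MOI 1 PFU/cell. Luciferase activity from cell lysates at 72 h post infection gave inhibition relative to buffer-only and Salinomycin wells.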
MARV_entry_inh: qHTS for inhibitors of binding or entry into cells for Marburg Virus. hit rate 1.8% among 300,000. Marburg virus pseudotyped entry inhibition, cell reporter. Potency, µM (top dose mostly 37.8 µM), for the others: at the top dose activity change, negative = inhibition, actives largely listed as inhibitors. AID 540276, 2011; calls by dose curve; tested in HEK293 cells; also: potency is read from the fitted curve at half-maximal effect
VACV_mCherry_inh: qHTS for Stage-Specific Inhibitors of Vaccinia Orthopoxvirus: mCherry Reporter Primary qHTS; Vaccinia virus mCherry reporter infection, fluorescence; Potency, µM (highest dose often 36.5 µM), without a hit: top-dose activity change, negative = inhibition, most hits filed as inhibitors; hit rate 0.63% among 310,000; calls by dose curve; tested in A549 cells; also: potency is read from the fitted curve at half-maximal effect; nearly all actives have a fitted effect of over 35% in size
Lassa_entry_inh: qHTS for Inhibitors of binding or entry into cells for Lassa Virus; Lassa virus pseudotype entry inhibition, cell reporter; Potency, µM (doses to about 37.9 µM), for inactives: at the highest dose activity change, negative = inhibition, actives largely listed as inhibitors; hit rate 1.2% among 300,000; AID 540256, 2011; calls by dose curve; tested in HEK293 cells; also: potency is read from the fitted curve at half-maximal effect; nearly all actives have a fitted effect of over 50% in size
Vaccinia_Venus: qHTS for Stage-Specific Inhibitors of Vaccinia Orthopoxvirus: Venus Reporter Primary qHTS; hit rate 0.46% among 330,000; Potency, µM (titrated, usually from 36.5 µM), inactives show at the top dose activity change, negative = inhibition, most hits filed as inhibitors; Vaccinia virus Venus reporter expression, fluorescence; calls by dose curve; tested in A549 cells; also: potency is read from the fitted curve at half-maximal effect; nearly all actives have a fitted effect of over 30% in size
The depositor's hits bear a star; i = inactive; u = inconclusive; x = not tested or not shown; [ ] = another dose, or the depositor's remark. % is scaled to controls: 0 for no effect and ±100 for the full control effect.

SMILES HCV_inhibitor HCMV_inh MARV_entry_inh VACV_mCherry_inh Lassa_entry_inh Vaccinia_Venus
Cc1cc(C)cc(NC(=O)NCc2c(-n3cccc3)sc3c2CCCC3)c1 x 4 u -11% -11%[46.1_µM] -1%
Cn1c(=S)[nH]c2cc(C(=O)N3CCN(C(=O)c4ccccc4)CC3)ccc2c1=O x x x -22% x -18%
COC(=O)c1c(-c2ccc(OC)cc2)sc2ccc(N3CCOCC3)cc12 13µM* u x u x -8%
COc1cc(/C=N/NS(=O)(=O)c2ccc(C)cc2)ccc1OCc1cccc(C(=O)O)c1 29% 57 u i u -9%
COc1cc(CNCCN2CCOCC2)ccc1OCc1ccccc1Cl u -14 u -12%[1.46_µM] u -15%
O=S(=O)(NCCc1csc2nc(-c3ccccc3)nn12)c1ccc(Oc2ccccc2)cc1 x -67* x -22% u -26%
C#CCOCCOCCOCCNc1nc(N2CCN(C(=O)CCCCCCCCCCNC(=O)[C@H](CO)n3cc(CCCSC)nn3)CC2)nc(N2CCN(C(=O)CCCCCCCCCCNC(=O)[C@H](CCCN=C(N)N)n3cc(C[C@@H](C)CC)nn3)CC2)n1 u x x -19% x 11µM*

Bioassay records (PubChem BioAssay)
